# Measured values published in PubChem BioAssay AID372 (MTDP, 2006).
# In all, about 100,000 compounds went through this assay and about 770 (0.77%) were called active. Shown is part of a subset that was picked to be rich in actives. A number with no mark means an inactive call. No stated cut-off is given here; in the data, active means inhibition above about 50%; inactive means the rest.
# Molecular target: Gag-Pol polyprotein (Human immunodeficiency virus type 1 group M subtype B (isolate HXB2)) (UniProt P04585)
# Assay: RNase H inhibition, HIV 1 Gag Pol polyprotein, FRET biochemical assay, screening (AID 372)
# Details: HIV-1 RT RNase H, FRET RNA/DNA substrate fluorescence; at 10 µM; stronger effect = higher value
row,Compound,inhibition
1,O=C(O)Cn1cc(/C=C2/C(=O)NC(=O)N(c3ccccc3F)C2=O)c2ccccc21,10%
2,O=C(COc1ccc(Br)cc1Cl)Nc1ccc2c(c1)OCCO2,50% (active)
3,CN1CCN(C2=NC(=O)/C(=C/c3ccc4c(c3)OCO4)S2)CC1,8%
4,CCOC(=O)C1=NN(c2ccccc2)C(=O)/C1=C\c1ccc(F)cc1,0%
5,COc1ccc(-n2nc3ccc(NC(=O)/C=C/c4ccco4)cc3n2)cc1,48%
6,Cc1ccc(C)c(OCCOc2ccc(Cl)cc2/C=C2\SC(=S)NC2=O)c1,63% (active)
7,CC(C)c1ccccc1OCCCCN1CCCCC1,8%
8,N#C/C(=C/c1ccc(-c2ccccc2[N+](=O)[O-])o1)C(=O)NCc1ccccc1,27%
9,O=C(Cc1ccc(Cl)cc1)Nc1ccc(-c2nc3cc(Cl)cc(Cl)c3o2)cc1,50% (active)
10,CCc1c(C)c2ccc(OC)c(C)c2oc1=O,8%
11,O=[N+]([O-])c1ccc(OCCCCN2CCOCC2)cc1,9%
12,CCCCn1c(O)c(/C=C2\C=Nc3ccccc32)c(=O)[nH]c1=O,25%
13,COc1ccc(OC)c(C(=S)N2CCOCC2)c1,11%
14,CC1=NN(c2ccccc2)C(=O)C1C(c1cccc([N+](=O)[O-])c1)C1C(=O)N(c2ccccc2)N=C1C (stereo not given),12%
15,CCOC(=O)CNC(=O)c1cccc([N+](=O)[O-])c1,15%
16,COc1ccccc1N1C(=O)/C(=C/C(C)=C/c2ccccc2)SC1=S,13%
17,Cc1ccc(N=C2NC(=O)/C(=C/c3ccc(-c4cc([N+](=O)[O-])ccc4Cl)o3)S2)cc1Cl,25%
18,Cc1ccc(N=C2NC(=O)/C(=C\c3ccc(C)o3)S2)cc1,52% (active)
19,COc1ccc(CSCC(=O)N/N=C/c2c(Cl)cccc2Cl)cc1,60% (active)
20,O=C(O)CCC(=O)N1N=C(c2c(-c3ccccc3)c3cc(Cl)ccc3[nH]c2=O)CC1c1ccc([N+](=O)[O-])cc1 (stereo not given),18%
21,O=C1NC(=S)NC(=O)C1=Cc1cccc(OC(=O)c2ccc(Cl)cc2)c1,30%
22,CC(=O)c1ccc(N2CCN(C(=O)c3cc(F)c(F)cc3Cl)CC2)c(F)c1,7%

row,Compound,inhibition
1,CCC(Oc1ccccc1)C(=O)Nc1cc(Cl)ccc1OC (stereo not given),56% (active)
2,Cc1nc2sccn2c1-c1csc(Nc2ccc(O)cc2)n1,12%
3,CCOC(=O)C1=C(C)N=c2s/c(=C\c3ccc(-c4cc(C)c(C)c([N+](=O)[O-])c4)o3)c(=O)n2C1c1ccc2c(c1)OCO2 (stereo not given),50% (active)
4,COC(=O)c1c(NC(=O)c2cc(-c3ccc(Cl)s3)nc3ccccc23)sc2c1CCC(C(C)(C)C)C2 (stereo not given),1%
5,COc1ccc(CC(=O)NNC(=O)c2ccc(Cl)cc2)cc1OC,9%
6,CCN(CC)C(=O)c1sc(NC(=O)c2cc(Cl)ccc2OC)c(C#N)c1C,7%
7,Cc1ccc(C(=O)NC(=S)Nc2ccc(-c3nc4ccccc4s3)cc2)cc1C,35%
8,CC(C)Cc1nnc(NC(=O)c2ccccc2I)s1,0%
9,CCOC(=O)CNC(=O)c1cc(C(=O)OC)cc([N+](=O)[O-])c1,52% (active)
10,COc1ccc(-c2ccc(/C=C3/C(=O)NN(c4ccc(C)c(Cl)c4)C3=O)o2)c([N+](=O)[O-])c1,24%
11,O=C1CCCC2=C1C(c1ccccc1Cl)Nc1ccc(C(=O)c3ccccc3)cc1N2 (stereo not given),1%
12,O=C1C2C3C=CC(C3)C2C(=O)N1CNc1ccccc1 (stereo not given),6%
13,O=c1c(O)c(-c2ccc3c(c2)OCO3)oc2ccccc12,0%
14,CCc1ccc(C=Nn2c(-c3ccc(Cl)cc3)n[nH]c2=S)cc1,3%
15,COc1ccc(C2=CC(=O)c3ccccc3C2=O)cc1,40%
16,S=C(Nc1ccccc1)N1CCN(C(=S)Nc2ccccc2)CC1,9%
17,C=C(C)C(C)(C#CCN1CCOCC1)OC(C)=O (stereo not given),56% (active)
18,Cc1ccc(NC(=S)NC(=O)c2ccccc2F)cc1C,15%
19,Cc1cc(N2Cc3ccccc3C2)ccc1/C=C1\C(=O)NC(=O)N(Cc2ccco2)C1=O,42%
20,O=S(=O)(Nc1nccs1)c1ccc(NC(=S)Nc2ccccc2)cc1,8%
21,CCOc1ccc(N(CC(=O)Nc2cccc(Br)c2)S(C)(=O)=O)cc1,12%
22,O=C1NC(=O)N(Cc2ccco2)C(=O)/C1=C\c1ccc(-c2ccc(Br)cc2)o1,53% (active)

row,Compound,inhibition
1,O=C(COc1ccccc1Cl)Nc1cccc(NC(=O)c2cccc(Cl)c2)c1,38%
2,CS(=O)(=O)N(Cc1ccc(Cl)cc1)c1ccc(C(=O)Nc2cccc(C(F)(F)F)c2)cc1,1%
3,CCCC(=O)N1c2c(C)cccc2C(Nc2ccccc2C)CC1C (stereo not given),12%
4,CCCC1CCC(c2ccc(OCC)cc2)=CC1=O (stereo not given),8%
5,O=C1c2ccccc2C(=O)N1CCc1nc2ccccc2c(=O)n1-c1ccccn1,61% (active)
6,Cc1cc(NC(=O)c2ccc(F)cc2)ccc1NC(=O)c1ccccc1,0%
7,Cc1ccc(/C=C2/SC(=O)N(CO)C2=O)cc1,0%
8,CCOc1ccc(N(CC(=O)NCCSCc2ccc(C)cc2)S(C)(=O)=O)cc1,16%
9,N#Cc1c(N)c(C#N)c(-c2ccco2)c2c1CCCC2,4%
10,COc1cc(/C=C2/SC(=S)NC2=O)cc(Cl)c1OCC(C)COc1ccccc1 (stereo not given),50% (active)
11,CC(=O)N(C)c1ccc(NC(=O)/C=C/c2cccc3ccccc23)cc1,53% (active)
12,Cc1csc(NC(=O)C2CC3CCC2C3)n1 (stereo not given),4%
13,O=[N+]([O-])c1ccccc1S(=O)(=O)NCCSCc1ccc(Cl)cc1,50% (active)
14,CCOc1cc(/C=C2\C(=O)NC(=O)N(c3ccc(Cl)cc3)C2=O)cc(Cl)c1OCC,0%
15,O=C(Nc1ccc(-c2cnc(-c3ccc(NC(=O)c4ccccc4)cc3)nc2)cc1)c1ccccc1,0%
16,Cc1ccc(C(=O)Nc2ccc3oc(-c4ccc(F)cc4Cl)nc3c2)cc1[N+](=O)[O-],0%
17,COc1ccc(NCC(O)Cn2c3ccc(Cl)cc3c3cc(Cl)ccc32)c(OC)c1 (stereo not given),27%
18,COc1ccc(C(=O)Nc2ccc(NC(C)=O)cc2)cc1[N+](=O)[O-],5%
19,O=C(c1ccc(I)cc1)N1CCOCC1,0%
20,O=C1c2cccc3c([N+](=O)[O-])ccc(c23)N1c1ccccc1,56% (active)
21,Cc1ccc(Sc2ccc(/C=C3/SC(=S)N(C)C3=O)o2)cc1,45%
